# Tg IFNy HTS: blocks Toxoplasma gondii growth in the presence of IFN-gamma; 69,000 compounds, 3.8% hits; activity change, negative = inhibition, % (no concentration beside the values); Toxoplasma gondii growth in IFN-gamma-treated host cells; active compounds read low; in the data active means activity change below about -70%, passing the limit was not always enough;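 further: host cells are HeLa cells infected with Toxoplasma gondii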
# Starred values were filed as active, the others as inactive; i = inactive. This excerpt belongs to a sample that is enriched for hits.
SMILES,Tg IFNy HTS
Cc1nc(-c2ccc(Cl)cc2)sc1CCNC(=O)c1cccc(C(F)(F)F)c1,-41
C[C@H]1CN([C@@H](C)CO)C(=O)Cc2cc(NC(=O)C3CCCCC3)ccc2O[C@@H]1CN(C)Cc1ccc(Cl)c(Cl)c1,-40
Cc1ccc(SCC(=O)c2ccc(Br)cc2)cc1,-42
COc1cccc(-n2c(=O)c(C(=O)NCc3ccccc3Cl)c(O)c3cccnc32)c1,-91*
CC(C)(C)c1ccc(/C=C/C(=O)Nc2ccc3c(c2)OCCO3)cc1,-73*
O=C(CCC1Nc2c3ccccc3nc(=S)n2C1=O)N1CCN(c2cccc(Cl)c2)CC1 (stereo not drawn),-9
CC(C)n1nc(-c2ccc3oc(N)nc3c2)c2c(N)ncnc21,-83*
CC(C)N(Cc1nccn1C)C(=O)CC1CCc2ccccc21 (stereo not drawn),-3
CNC(=O)c1ccc(-c2nc(CN3CCN(S(=O)(=O)c4c(C)cc(C)cc4C)CC3)c(C)o2)cc1,-96*
C#C[C@]1(O)CCC2C3CCc4cc(O)ccc4C3CC[C@@]21C (stereo partly drawn),-77*
CC(C)[C@H](C(=O)Nc1ccc(C(=O)NO)cc1)c1ccccc1,-83*
COCCN1C(=O)N(Cc2ccccc2)C2(CCN(CC3=CC[C@H]4C[C@@H]3C4(C)C)CC2)C1=O,-23
CN(C)C(=O)N1CCO[C@@H]2[C@H]1CC[C@H]2OCCN1CCCC1,-3
C[C@@H]1CN([C@@H](C)CO)C(=O)CCCn2nncc2CO[C@@H]1CN(C)Cc1cccc(C(F)(F)F)c1,27
O=C(CCN1CCOCC1)c1cc2ccc(-c3ccc(F)cc3)cn2c1-c1cocn1,0
CC1CCN(S(=O)(=O)c2ccc3c(c2)CCC(=O)N3CC(=O)NCC2CCCO2)CC1 (stereo not drawn),35
CCOc1cccc(-c2noc(-c3c(O)c4cccc(Cl)c4n(C)c3=O)n2)c1,67
CCCCc1nc2cc(/C=C/C(=O)NO)ccc2n1CCN(CC)CC,-82*
CCc1cc(CN(C)Cc2ccc(C(=O)Nc3nccn3C)cc2)on1,2
CCN1c2cc(C)ccc2-n2cccc2C12CCN(S(=O)(=O)c1c(C)noc1C)CC2,64
Cc1oc(-c2ccc(C(=O)NCCN3CCOCC3)cc2)nc1CN1CCc2ccccc21,55
COc1cc(-c2nc(Cn3ccn4nc(-c5ccc(C)cc5)cc4c3=O)c(C)o2)cc(OC)c1OC,-66
CCOC(=O)C1CCCN(C(=O)c2nc(-c3ccc(C)cc3)n3c2CCCCC3)C1 (stereo not drawn),223
O=C1CCCN1CCN1CCOC(Cc2ccccc2Cl)C1 (stereo not drawn),-48
CC(C)(C)c1ccc(-c2nnc(SCc3ccccc3Cl)o2)cc1,-19
SMILES,Tg IFNy HTS
COCCN1C(=O)CCC12CCCN(C(=O)C1CCOC1)CC2 (stereo not drawn),-32
CCn1c(CNC2(c3ccccc3F)CCCC2)cnc1SC,-47
CCOc1ccccc1NC(=O)c1nc(Nc2ccccc2)c2ccccc2n1,-82*
CCOC(=O)c1c(NC2=NC3(CCCCC3)Cc3ccccc32)sc2c1CCCC2,31
Cc1ccc(C(=O)Nc2nccnc2C(=O)N2CCC(N3CCCCC3)CC2)cc1,-5
Cc1cc(-c2cc(O)ccc2Cl)cc2nnc(Nc3ccc(OCCN4CCCC4)cc3)nc12,-91*
Cn1cccc1C(=O)N1C[C@@H](c2ccccc2)[C@@]2(CCNC2=O)C1,2
Cc1ccc(S(=O)(=O)N(C)c2cncc(C(=O)NC(C)C)c2)cc1,14
Cc1oc(-c2ccc(OC(C)C)cc2)nc1Cn1nnc(C(=O)Nc2ccc(F)cc2F)c1C,-110*
Cn1c(-c2ccc(Cl)cc2)n[nH]c1=S,-97*
CC1CCN(S(=O)(=O)c2ccc3c(ccc(=O)n3CC(=O)NC3CCCC3)c2)CC1,-54
COc1ccc(OCC(=O)N2CCC3(CC2)Nc2cc(C)ccc2-n2cccc23)cc1,31
O=C1C2CCCCC2C(=O)N1c1ccc(OS(=O)(=O)c2ccccc2)cc1 (stereo not drawn),-26
O=C(c1ccc(F)c(F)c1Nc1ccc(I)cc1F)N1CC(O)([C@@H]2CCCCN2)C1,-49
COCC(=O)N1CCc2c([nH]c3ccccc23)C1c1ccc(C)cc1 (stereo not drawn),272
COCCCNC(=O)c1cc2cc(S(=O)(=O)N(C)C)ccc2n1Cc1ccncc1,56
COc1cccc(CNC(=O)Cn2c(=O)ccc3cc(S(=O)(=O)N4CCC(C)CC4)ccc32)c1,-80*
CC(NC(=O)c1ccc2ncccc2c1)c1cc(=O)[nH]c(N2CCN(C)CC2)n1 (stereo not drawn),1
CC(C)(C)C(=O)NCCc1csc(-c2ccc(F)cc2)n1,304
CCCc1c(C(=O)Nc2ccc3ccccc3n2)cnn1-c1ccccc1,-37
Cc1cnn(Cc2nc(-c3ccc(NC(=O)c4ccc(Cl)s4)cc3)oc2C)c1,63
Cc1ccc(C)c(S(=O)(=O)N2CCC3(CC2)Nc2ccc(Cl)cc2-n2cccc23)c1,-22
Cc1cccc(NC(=O)c2c(O)c3cccnc3n(-c3ccccc3)c2=O)c1,230
CC(C)c1nccn1-c1ccc(-c2ccn[nH]2)cc1,4
OCC1OC(O)C(F)C(O)C1O (stereo not drawn),11
SMILES,Tg IFNy HTS
c1cncc(-c2noc(C3CCCN(Cc4cc5n(n4)CCCNC5)C3)n2)c1 (stereo not drawn),1
CCC(=O)NCCc1csc(C2CCCN(C(=O)/C=C/c3cccc(Cl)c3)C2)n1 (stereo not drawn),-79*
CN(Cc1cc2n(n1)CCNC2)CC1COc2ccccc2O1 (stereo not drawn),4
COc1ccc2c(c1)NC1(CCN(S(=O)(=O)c3cccc(F)c3)CC1)c1cccn1-2,9
CSc1ccc(C2c3[nH]c4ccccc4c3CCN2C(=O)c2cccc(N(C)C)c2)cc1 (stereo not drawn),40
Cc1ccc(CN2CCC3(CC2)COCCN(c2ncccn2)C3)s1,-2
C=C(C)Cc1c(C)nc(-c2ccc(Cl)cc2)nc1OC(=S)N(CC)CC,-98*
CCNc1ncc(CN2CCn3nc(C(=O)N4CCCC4)cc3C2)cn1,9
CC(C)NC(=O)c1cc2c(nc1N(C)C)CCN(CCc1ccccc1)CC2,-15
COc1ccc(-c2nsc3c(SCc4ccccc4)ncnc23)cc1,12
CC(C)N1CC[C@]2(CCC[C@@H](CNC(=O)c3cccn3C)O2)C1,3
COCc1cncc2c1CCN(S(=O)(=O)c1cccc(F)c1)C2,-5
O=C1CCCN1CCCNc1ccc(Cl)nn1,40
Cc1nonc1C1CCCN1Cc1ccc(C(=O)Nc2c(C)noc2C)cc1 (stereo not drawn),4
CN1CCC(N2CCN(C(=O)Cn3cc(-c4ccc(F)cc4)oc3=O)CC2)CC1,234
CN(Cc1cccnc1)C1CCN(C(=O)c2cccn2C)C(C(=O)O)C1 (stereo not drawn),15
CCN1CCO[C@H]2CCN(C(=O)c3cscn3)C[C@H]21,6
CC(C)Cc1ncc2c(n1)CN(C(=O)c1cnc3c(c1)ncn3C)C2,-7
Cc1c(C(=O)N2CCc3ccccc3C2)oc2ccc3c(c12)C(=O)CC1(CCCCC1)O3,-22
O=C(CCn1c(=O)oc2cc(Cl)ccc21)NCc1ccc(N2CCCCC2)cc1,5
O=C(COc1ccccc1)N1CCc2c([nH]c3ccccc23)C1c1ccc(Cl)cc1 (stereo not drawn),-70

# Compound activity deposited in PubChem BioAssay by Broad Institute.
